Assay outcomes as filed in PubChem BioAssay.
Hits are enriched below; roughly 31% of the tested compounds scored in any of these assays.
CYP2C19 act: human CYP2C19 activators, primary screen, biochemical, luminescence; Cytochrome P450 2C19 (Homo sapiens), P33261; recombinant CYP2C19, luciferin-H EGE luminescence; active compounds read high; 0 = fully inhibited enzyme, 1 = untreated enzyme; activation factor at 5 µM; 96,000 tested, under 10 active; AID 1025, 2008;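 active means activation factor of at least 2 at 5 µM in the primary screen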
CYP2C19 inhib: blockers of cytochrome P450 2C19 activity – biochemical, luminescence, ADME assay, primary screen | inhibition, % at 5 µM | CYP2C19 Supersomes, luciferin-H EGE luminescence, 30 min | AID 778, 2007 | 96,000 tested, 21% active | P33261;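 active means CYP2C19 inhibition above a set limit at 5 µM in the primary screen, cut at about 50% in these data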
CYP2C9 inhib: blockers of cytochrome P450 2C9 activity – biochemical, luminescence, ADME assay, primary screen | inhibition, % at 5 µM | CYP2C9 Supersomes, luciferin-H conversion | P11712 | 96,000 tested, 20% active;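 active means blocking of liver enzyme CYP2C9 beyond about 50% at 5 µM, limit read from the data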
Target sequence (P11712 whole entry, looked up): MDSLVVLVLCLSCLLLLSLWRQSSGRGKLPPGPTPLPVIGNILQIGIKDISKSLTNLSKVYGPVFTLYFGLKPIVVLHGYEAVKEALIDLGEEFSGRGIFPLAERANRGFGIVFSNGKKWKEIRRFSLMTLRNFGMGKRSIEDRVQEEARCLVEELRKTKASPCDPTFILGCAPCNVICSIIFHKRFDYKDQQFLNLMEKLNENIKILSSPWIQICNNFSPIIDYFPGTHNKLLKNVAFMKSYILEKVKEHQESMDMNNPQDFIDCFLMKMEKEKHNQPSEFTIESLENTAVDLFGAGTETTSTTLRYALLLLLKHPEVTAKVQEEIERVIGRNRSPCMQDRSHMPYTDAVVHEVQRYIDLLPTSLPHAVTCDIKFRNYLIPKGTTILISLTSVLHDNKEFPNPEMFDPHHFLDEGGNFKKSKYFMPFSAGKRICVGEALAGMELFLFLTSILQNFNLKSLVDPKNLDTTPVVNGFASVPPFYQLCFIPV
CYP2C9 act: human CYP2C9 activators, primary screen, biochemical, luminescence; recombinant CYP2C9, luciferin-H conversion; active compounds read high; factor 1 = untreated enzyme, 0 = blocked; activation factor at 5 µM; 96,000 tested, 1.4% active; AID 1024, 2008;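 active means activation factor of 2 or more for CYP2C9 at a 5 µM dose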
Hits are given with their value.

`CC(C)CCNC(=O)NC(=O)COC(=O)/C=C/c1cnc2ccccc2n1` gave CYP2C19 act inactive, CYP2C19 inhib inactive, CYP2C9 inhib inactive and CYP2C9 act inactive.
`CC(C)CCn1c(Br)nc2c1c(=O)n(CC(N)=O)c(=O)n2C` gave CYP2C19 act inactive, CYP2C19 inhib inactive, CYP2C9 inhib inactive and CYP2C9 act inactive.
CC(=O)c1cccc(NC(=O)N2CCCC2C(=O)NC2CCCCC2)c1 (stereo not given) was read as CYP2C19 act inactive, CYP2C19 inhib inactive, CYP2C9 inhib inactive and CYP2C9 act inactive.
Screening Cc1nc(NC(=O)COC(=O)CCS(=O)(=O)c2ccccc2Cl)c(Cl)cc1Cl returned CYP2C19 act inactive, CYP2C19 inhib inactive, CYP2C9 inhib inactive and CYP2C9 act inactive.
`CN(C(=O)Cn1nnc(-c2cccc(C(F)(F)F)c2)n1)C1CCCCC1` gave CYP2C19 act inactive, CYP2C19 inhib inactive, CYP2C9 inhib inactive and CYP2C9 act inactive.
`CCCCCn1c(CN2CCN(c3cccc(Cl)c3)CC2)nc2c1c(=O)n(C)c(=O)n2C` gave CYP2C19 act inactive, CYP2C19 inhib inactive, CYP2C9 inhib 54.6 and CYP2C9 act inactive.
COCCCn1c(SCC(=O)N2CC(=O)Nc3ccccc32)nnc1-c1ccoc1C was read as CYP2C19 act inactive, CYP2C19 inhib inactive, CYP2C9 inhib inactive and CYP2C9 act inactive.
For CCOC(=O)C1=C(C)Nc2ncnn2C1c1ccc2c(c1)OCO2 (stereo not given) the results were CYP2C19 act inactive, CYP2C19 inhib 50, CYP2C9 inhib 62 and CYP2C9 act inactive.
Cc1ccc(CS(=O)(=O)CCC(=O)NCCN2CCCCC2C)cc1 (stereo not given) was read as CYP2C19 act inactive, CYP2C19 inhib inactive, CYP2C9 inhib inactive and CYP2C9 act inactive.
Screening COc1cc2c(cc1NC(=S)Nc1cccc(C(F)(F)F)c1)oc1ccccc12 returned CYP2C19 act inactive, CYP2C19 inhib 70, CYP2C9 inhib 79 and CYP2C9 act inactive.
COC(=O)c1cccc(S(=O)(=O)N2CCCCC2)c1 was read as CYP2C19 act inactive, CYP2C19 inhib 58.2, CYP2C9 inhib inactive and CYP2C9 act inactive.
O=C(CSc1ncn[nH]1)Nc1ccc(S(=O)(=O)N2CCCC2)cc1 was read as CYP2C19 act inactive, CYP2C19 inhib inactive, CYP2C9 inhib 60.7 and CYP2C9 act inactive.
CCn1cc(/C=N/NS(=O)(=O)c2ccc(C)cc2)c(C)n1 was read as CYP2C19 act inactive, CYP2C19 inhib 88, CYP2C9 inhib 83 and CYP2C9 act inactive.
For COc1ccc(Br)cc1CNC(=O)Nc1cccs1 the results were CYP2C19 act inactive, CYP2C19 inhib 75.6, CYP2C9 inhib 66.6 and CYP2C9 act inactive.
CCSc1nc2c(c(=O)[nH]1)C(c1ccccn1)C1=C(CC(C)(C)CC1=O)N2 (stereo not given) was read as CYP2C19 act inactive, CYP2C19 inhib inactive, CYP2C9 inhib inactive and CYP2C9 act inactive.
Screening Cc1cc(SCC(=O)c2ccccc2)nc(C)n1 returned CYP2C19 act inactive, CYP2C19 inhib 67.4, CYP2C9 inhib inactive and CYP2C9 act inactive.
For O=C(NCc1cccs1)c1cc(C2CC2)on1 the results were CYP2C19 act inactive, CYP2C19 inhib inactive, CYP2C9 inhib inactive and CYP2C9 act inactive.
C=CCn1c(SCC(=O)Nc2nnc(CC)s2)nnc1-c1ccco1 was read as CYP2C19 act inactive, CYP2C19 inhib inactive, CYP2C9 inhib inactive and CYP2C9 act inactive.
`COc1ccc(C2Oc3ccccc3C3=C2C(c2cccs2)n2ncnc2N3)cc1` (stereo not given) gave CYP2C19 act inactive, CYP2C19 inhib inactive, CYP2C9 inhib 67 and CYP2C9 act inactive.
CC(C)c1nc(-c2c(N)n(C)c(=O)n(C)c2=O)sc1C(=O)C(C)(C)C was read as CYP2C19 act inactive, CYP2C19 inhib 76, CYP2C9 inhib inactive and CYP2C9 act inactive.
CCn1c(SCC(=O)N2CCC(C)CC2)nnc1-c1ccc(S(=O)(=O)N2CCN(C)CC2)cc1 was read as CYP2C19 act inactive, CYP2C19 inhib inactive, CYP2C9 inhib inactive and CYP2C9 act inactive.
`Fc1ccccc1N1CCN(CC2CC3C=CC2C3)CC1` (stereo not given) gave CYP2C19 act inactive, CYP2C19 inhib inactive, CYP2C9 inhib inactive and CYP2C9 act inactive.
COCCNC(=O)C1CC(=O)N(C2CCCC2)C1 (stereo not given) was read as CYP2C19 act inactive, CYP2C19 inhib inactive, CYP2C9 inhib inactive and CYP2C9 act inactive.
